Test in all cases: NCI-60 one-dose screen, 48 h (100 = growth as untreated, 0 = no growth, -100 = all killed)
Common to all, as to conditions: 10 µM unless noted

In assay [1] the test system is NCI-H226 lung.
Assay [2] concerns NCI-H322M lung.
Assay [3] concerns HOP-62 NSCLC.
Assay [4] deals with NCI-H460 lung.
Assay [5] concerns HOP-92 NSCLC.
Assay [6] deals with NCI-H522 lung.
The subject of assay [7] is A549/ATCC NSCLC.
Assay [8] has as its system 786-0 renal.
Assay [9] relates to COLO 205 colon.
Assay [10] concerns DU-145 prostate.
The test system of assay [11] is K-562 leukemia.
Assay [12] deals with MALME-3M melanoma.
In assay [13] the test system is MDA-MB-231 breast.
The test system of assay [14] is RXF 393 renal.
In assay [15] the test system is SF-268 CNS.
The test system of assay [16] is SF-295 CNS.
Assay [17] concerns SF-539 CNS.
In assay [18] the test system is UACC-257 melanoma.
Assay [19] relates to M14 melanoma.

The panel holds about 83,000 compounds, 20% with a hit somewhere; the sample as a whole holds those more often.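 Cells were grown in 96-well plates and exposed to the test compound at a single concentration for 48 hours; results are reported as percent growth, with values below 10 considered active.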 A number with no mark means an inactive call. The source made the active and inactive calls.

On to `NC(=O)c1ccc(NC(=O)c2oc3ccccc3c2-c2cnn(-c3ccccc3)c2)cc1`, for which the growth in [1] was 13.9% [50 µM]; in assay [2], 23.7% [50 µM]; in assay [3] it was 5.91% [50 µM] (active); in assay [4] it was 5.78% [50 µM] (active); in assay [5] it was -27.3% [50 µM] (active); in assay [6], 21.4% [50 µM]. The growth in assay [7] was 8.08% [50 µM] (active); in assay [8] it was -26.8% [50 µM] (active); in [9] it was 19.9% [50 µM]; in [10], 7.15% [50 µM] (active); in assay [11] it was 46% [50 µM]; in assay [12] it was -7.76% [50 µM] (active). The growth in assay [13] is -68% [50 µM] (active); in [14], -29.1% [50 µM] (active); in [15] it was 27.4% [50 µM]; in assay [16], 15.6% [50 µM]; in assay [17], -21.7% [50 µM] (active); in assay [18] it was 47.3% [50 µM]. For the same molecule, the growth in assay [19] is -0.698% [50 µM] (active).
Consider `COc1ccc(C2C(C#N)=C(N)Oc3c2sc2c(Br)cccc32)cc1` (centres undefined), for which the growth in assay [1] was 49.2%; in assay [2] it was 30%; in [3], 23.7%; in [4], 12.9%; in assay [5] it was 47%; in [6], -6.29% (active). Besides, the growth is 29.6% in [8]; 2.31% (active) in [9]; 21.4% in assay [10]; 9.39% (active) in assay [11]; 37% in assay [12]; 40.5% in [13]. Moreover, the growth in assay [14] is 4.42% (active); in [15], 38.7%; in assay [16], 15.7%; in [17], -12.4% (active); in [18] it was 65.5%; in assay [19], 6.9% (active).
For `CCOC(=O)c1c(C)nn(CC(O)c2ccccc2)c1NC(=O)Nc1cccc(F)c1` (centres undefined), the growth in assay [1] was 85.4%; in [2], 88.8%; in assay [3], 91.2%; in assay [4], 93.6%; in assay [5], 71.8%; in [6], 81.8%. Also, the growth is 87% in [7]; 88.7% in assay [8]; 102% in [9]; 94.3% in [10]; 88.5% in assay [11]; 101% in assay [12]. The growth in assay [13] was 93%; in [14], 85.2%; in assay [15], 83.7%; in [16], 78.9%; in assay [17], 98.8%; in assay [18] it was 91%. Besides, in [19], the growth is 96.2%.
Consider `C=C(C)[C@@H]1CC[C@]2(CO)CC[C@]3(C)[C@H](CC[C@@H]4[C@@]5(C)CCC(NCCc6ccc(O)cc6)C(C)(C)[C@@H]5CC[C@]43C)[C@@H]12` (some centres undefined), for which the growth was 66.8% in [1]; -76.5% (active) in assay [2]; -89.5% (active) in assay [4]; -93.2% (active) in [5]; -81.3% (active) in assay [6]; -87.1% (active) in [7]. In addition, the growth in assay [8] is -92.7% (active); in [9], -76.4% (active); in assay [10], -96.5% (active); in [11], -51.2% (active); in [12], -81.5% (active); in assay [13], -87.3% (active). Besides, the growth in assay [14] is -91.2% (active); in assay [15], -88.8% (active); in assay [16] it was -95.8% (active); in assay [17], -88% (active); in [18] it was -78.2% (active); in assay [19] it was -84.9% (active).
Regarding `COc1ccc(-c2cc(-c3ccc(OC)cc3)nc(NCCCNc3ccnc4cc(Cl)ccc34)n2)cc1`, the growth in [1] is 70.5%; in [2], 98.4%; in [3], 87.4%; in assay [4], -39.5% (active); in assay [5], 55.9%; in assay [6] it was 87.4%. Also, the growth in assay [7] was 17.8%; in assay [8], -88.6% (active); in assay [9], 2.44% (active); in assay [10], -2.21% (active); in assay [11], -14.3% (active); in assay [12] it was -75.6% (active). In addition, the growth in assay [13] is 76.7%; in assay [14] it was 24.2%; in [15], 85.3%; in assay [16], 83.8%; in assay [17], 63.4%; in assay [18], 46.2%. The growth in [19] was 33.3%.
As for `Cc1ccc(N=Nc2c(N)nn(-c3ccccc3)c2N)cc1`, the growth was 76% in [1]; 32.7% in assay [2]; 9.76% (active) in [4]; 86.2% in assay [5]; -11% (active) in [6]; 29.3% in assay [7]. The growth in assay [8] was 63.7%; in [9] it was 16.9%; in [10] it was 27.8%; in [11], 7.43% (active); in assay [12], 39.3%; in [13], 54.4%. The growth in assay [14] was -0.509% (active); in [15], 54.5%; in [16] it was 13.8%; in assay [17], 11.4%; in assay [18], 63.4%; in assay [19], -2.8% (active).
Regarding `CN(C)Cc1ccc(C(=O)Nc2ccc3ncnc(Nc4ccc(Oc5cccc(F)c5)c(Cl)c4)c3c2)cc1`, the growth in [1] is 80.2%; in [2], 4.65% (active); in assay [3], 45.1%; in [4], -74.3% (active); in assay [5], 36.2%; in [6], -29.6% (active). The growth in assay [7] is 8.26% (active); in [8], -84.9% (active); in [9], -53.3% (active); in [10] it was 7.69% (active); in assay [11], -39.3% (active); in [12] it was -80.6% (active). The growth is -73.9% (active) in assay [13]; -80.4% (active) in assay [14]; -31% (active) in assay [15]; -41.7% (active) in [16]; -90.1% (active) in [17]; -58.3% (active) in assay [18]. For the same molecule, in assay [19], the growth was -69.3% (active).
In the case of `CCN(CC)S(=O)(=O)c1ccc(S(=O)(=O)N2CCC[C@@H](C(=O)N3CCN(C(=O)OC(C)(C)C)CC3)C2)cc1`, the growth in [1] was 77.9%; in assay [2], 88.5%; in [3] it was 66.1%; in assay [4], 73.4%; in [5], 74.9%; in [6], 68.4%. The growth in assay [7] is 67.7%; in [8] it was 92.8%; in assay [9], 108%; in [10] it was 61.2%; in [11], 35%; in assay [12] it was 93.7%. The growth was 77.7% in assay [13]; 74.4% in [14]; 73.1% in assay [15]; 55.8% in assay [16]; 77.7% in assay [17]; 49.9% in [18]. For the same molecule, the growth in [19] was 77.9%.

Source of the values: PubChem BioAssay (NCI).
